Data from the OligoGym collection.

target: ESR2; test: pooled miR-30 sensor sort-seq; sequence = guide strand; details: shRNA
Further: reference of the scale not given here.

Row | Sequence | sensor-assay potency score (higher = more potent)
1 | TAGCTGGACAAATATAATCATT | -1.44
2 | TTTTATCGATTGTACACTGATT | -1.06
3 | TTTTCTGCCCTCGCATGCCTGA | -0.946
4 | ATCATTAACACCTCCATCCAAC | -1.05
5 | TTATCGATTGTACACTGATTTG | -1.64
6 | TTCCAAGTTAGTGACATTGCTG | -0.291
7 | TAAAAAAGGCCTTACATCCTTC | -0.442
8 | TATCGATTGTACACTGATTTGT | -0.431
9 | TTGTACACTGATTTGTAGCTGG | 0.245
10 | TACCCACATCTCTCTCTCCGGG | -0.444
11 | AAATATAATCATTATGTCCTTG | -0.156
12 | TTGTCGGCCAACTTGGTCAGGG | -0.443
13 | TTATGTCCTTGAATGCTTCTTT | 0.411
14 | TTTTTATCGATTGTACACTGAT | -0.36
15 | TAATCGCTGCAGACAGCGCAGA | -1.17
16 | TTACATCCTTCACACGACCAGA | -0.608

target: ETFA; test: as above; details: shRNA

Row | Sequence | sensor-assay potency score (higher = more potent)
17 | TTTCACTTTCTCATCACACTTC | 0.639
18 | TAGCTCTGGTCGATCACTTTTT | -1
19 | TTGATTGCAATGATGTCAGAAA | -0.689
20 | TTTCTGAACTGGCACTACCGCC | -0.966
21 | TTGATGCCTTTTCTGAACTGGC | -0.864
22 | TTCTCATCACACTTCACTGTAC | -0.442
23 | TTTCTGGTCAAGCCACTCTGAT | -1.17
24 | TTTACAGAGATCTTGTGCCACC | -0.57
25 | TCCAACTTGCATGTCATTGGGA | -0.493
26 | TTTCTCATCACACTTCACTGTA | 0.00115
27 | TATAATACCCACAAATATCTGT | 0.241
28 | TAAATCTGCAACTATTCCATAA | -0.957
29 | TATTCCATAATCTGCCACTTGG | -0.476
30 | TAATTGAACTGCTTCTGAGTTG | -0.401
31 | TAGTTCTCACAAATGTGTCAGG | -0.609
32 | TGTAATTGAACTGCTTCTGAGT | -0.4
33 | TTATGAAATGTAGCTCTCCATG | -1.39
34 | TTAGCTCTGGTCGATCACTTTT | -1.24
35 | TAAATAGTTCTCACAAATGTGT | -0.288
36 | TCTTGCTGTCTTTCATCCCAGC | -0.987
37 | TGTGTAATTGAACTGCTTCTGA | 0.237
38 | TGAACTGCTTCTGAGTTGCCAA | -0.648
